Among the data in PubChem BioAssay AID1347138 (National Center for Advancing Translational Sciences (NCATS), 2019) are Potency values, retold here.

The other results are listed elsewhere or left out. A call without a number means that no potency is given here. Results filed as inconclusive are left out. Calls of active or inactive are those of the source. The call rests on the fitted dose curve; in most records, active means well fitted inhibition curve with a large enough effect; inconclusive means small, poorly fitted or top-dose-only effect; inactive means no such curve, though single readings can be large or run the other way.

This assay can be described thus: qHTS of pediatric cancer cell lines to identify multiple opportunities for drug repurposing: Orthogonal 3D caspase screen for TC32 cells. As to conditions: TC32 3D spheroids, caspase-3/7 fluorescence imaging, 24 h; series mostly up to 30.7 µM. An excerpt: Drug repurposing or repositioning has been offered as a strategy for drug development in oncology programs. This approach has special potential for childhood cancers and other rare or orphan diseases, where the expected return on new drug development has been a disincentive to pharmaceuticals. […] In this project we exploit the poly-pharmacology of drugs to discover new indications via phenotypic screening of a panel of 19 well-characterized cell lines derived from solid tumors seen in children and adolescents. The goal is to identify approved drugs with previously unrecognized anticancer properties that has the potential to reveal new mechanisms and biological processes involved in carcinogenesis or drug resistance. We employed a titration-based paradigm (quantitative high-throughput screening or qHTS), where all compounds were tested at multiple concentrations for their effect on cell viability. Concentration-response curves (CRCs) were derived directly from the primary screen, and both potency and efficacy values were used to identify compounds with robust bioactivity profiles. […] These two assays will be used to validate active compounds and assess the correlation of compound's potency in 2D vs 3D cultures on selected cell lines. Assay Submitter: Nathalia J. Martinez, National Center for Advancing Translational Sciences, National Institutes of Health, Rockville, MD, USA; email: natalia.martinez@nih.gov Shen, M et al. Quantitative high-throughput phenotypic screening of pediatric cancer cell lines identifies multiple opportunities for drug repurposing. Oncotarget 2017 Dec 19;9(4):4758-4772. PMID 29435139.
The cells were obtained from University of North Carolina (UNC), Pediatric Preclinical Testing Program (PPT), and Coriell Institute (CI). qHTS apoptosis assay in 3D cultures: For the apoptosis assay, cells were assayed in phenol red-free growth media at a density of 1,000 cells/well. Thirty microliters of cells were dispensed into 384-well, ULA, round bottom plates (Corning) using a Multidrop dispenser. Plates were spun down at 1,000 rpm for 1 min and incubated at 37 C, 5% CO2, under a humidified atmosphere for 24 hours to allow spheroid formation. Ninety-two nanoliter of compounds and controls were subsequently transferred via GNF Pintool. Plates were sealed using a breathable seal (Diversified Biotech, Dedham, MA) and incubated for 24 hours at 37C before addition of CellEvent Caspase-3/7 green detection reagent (TheremoFisher Scientific). Staurosporine at final concentrations of 3 µM was used as positive control. Spheroids were imaged using bright-field and green (EX: […]) filters and analyzed with the Celigo Tumorsphere 1+2 application software. Spheroids were first identified using bright-field segmentation, and the average fluorescent intensity of the green channel was used to quantify caspase activation as percent activity based on neutral control DMSO and positive control.
`CC(NCc1ccc2c(c1)nc(NC(=O)c1ccc(-c3cn[nH]c3)s1)n2CC(C)(C)O)C(C)(C)C` (stereo unspecified): the Potency was 1.44 µM (active).

As for `CC[C@]1(O)C[C@@H]2CN(CCc3c([nH]c4ccccc34)[C@@](C(=O)OC)(c3cc4c(cc3OC)N(C)[C@H]3[C@@](O)(C(=O)OC)[C@H](OC(C)=O)[C@]5(CC)C=CCN6CC[C@]43[C@@H]65)C2)C1`, the Potency was 0.0722 µM (active). As for `COc1c(C)c2c(c(O)c1C/C=C(\C)CCC(=O)O)C(=O)OC2`, the Potency entry was “inactive”.

For the compound `C=C1C(=CC=C2CCC[C@]3(C)[C@@H]([C@H](C)C=C[C@H](C)C(C)C)CC[C@@H]23)C[C@@H](O)C[C@@H]1O`, the Potency result was “inactive”. In the case of `COC(=O)Nc1nc2ccc(Sc3ccccc3)cc2[nH]1`, the Potency was 11.4 µM (active). For `CC1(C)O[C@@H]2C[C@@H]3[C@H]4C[C@@H](F)C5=CC(=O)C=C[C@]5(C)[C@@]4(F)[C@@H](O)C[C@]3(C)[C@]2(C(=O)CO)O1`, the Potency result was “inactive”.
